This is an account of results in PMC8384837, “Expanding the binding specificity for RNA recognition by a PUF domain”.

Substitutions are numbered along the chain they refer to.

Assay in all cases: yeast three-hybrid, YBZ-1, SC-Leu-His + 0.5 mM 3-AT, 4 days
What all share (conditions): tags: N-Gal4 AD-HA kept; label: inside an RPR1-promoter hybrid RNA with tandem MS2 sites; ssRNA

One test addresses PUM1 PUF domain R5-NAG (Homo sapiens, UniProt Q14671 828-1176, C1007N;R1008A;Q1011G). In a few lines: (§1)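 Pumilio-1 PUF domain libraries, randomized at the three base-contacting residues of each repeat, were co-expressed with matching RNA elements from a centromeric plasmid in strain YBZ-1, which carries a LexA–MS2 coat fusion and a HIS3 reporter. Transformants grew for four days on SC-Leu (input) or on SC-Leu-His + 0.5 mM 3-AT (selection), and the repeat regions were PCR-amplified and Illumina-sequenced. The interaction score is the log change in variant frequency from input to selection. That logarithm is base 2, with a pseudocount of 1 where a variant was absent.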

The target in a further test is PUM1 PUF domain R1-FGR (Homo sapiens, UniProt Q14671 828-1176, S863F;R864G;Q867R). The method in brief:
as §1

The target in a further test is PUM1 PUF domain R1-RSE (Homo sapiens, UniProt Q14671 828-1176, S863R;R864S;Q867E). The method in brief: as §1
The next test has as its target PUM1 PUF domain R4-SPT (Homo sapiens, UniProt Q14671 828-1176, N971S;H972P;Q975T). In a few lines: as §1
In a further test the target is PUM1 PUF domain R4-DWI (Homo sapiens, UniProt Q14671 828-1176, N971D;H972W;Q975I). The method in brief:
as §1

The next test deals with PUM1 PUF domain R4-GNT (Homo sapiens, UniProt Q14671 828-1176, N971G;H972N;Q975T). In a few lines: as §1
Another test deals with PUM1 PUF domain R3-AIR (Homo sapiens, UniProt Q14671 828-1176, C935A;R936I;Q939R). The method in brief:
as §1

For the next test, the target named is PUM1 PUF domain R3-LSK (Homo sapiens, UniProt Q14671 828-1176, C935L;R936S;Q939K). In a few lines:
as §1

The next test deals with PUM1 PUF domain R2-PWL (Homo sapiens, UniProt Q14671 828-1176, N899P;Y900W;Q903L). The method in brief:
as §1

A further test addresses PUM1 PUF domain R8-HFR (Homo sapiens, UniProt Q14671 828-1176, N1122H;Y1123F;Q1126R). The method in brief: as §1
The target of a further test is PUM1 PUF domain R3-RGR (Homo sapiens, UniProt Q14671 828-1176, C935R;R936G;Q939R). The method in brief: as §1
PUM1 PUF domain R3-RGR, sequence (Q14671 828-1176 C935R/R936G/Q939R): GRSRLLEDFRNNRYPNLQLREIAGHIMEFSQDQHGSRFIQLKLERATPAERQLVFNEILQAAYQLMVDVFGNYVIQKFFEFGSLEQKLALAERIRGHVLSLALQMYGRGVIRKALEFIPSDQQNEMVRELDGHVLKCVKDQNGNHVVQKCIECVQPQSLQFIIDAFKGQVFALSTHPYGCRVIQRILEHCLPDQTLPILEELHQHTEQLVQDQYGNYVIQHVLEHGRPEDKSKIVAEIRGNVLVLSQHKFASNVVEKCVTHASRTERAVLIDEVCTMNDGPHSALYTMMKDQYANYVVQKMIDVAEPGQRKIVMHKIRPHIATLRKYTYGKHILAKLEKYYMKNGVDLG
The target of another test is PUM1 PUF domain R3-VYP (Homo sapiens, UniProt Q14671 828-1176, C935V;R936Y;Q939P). In a few lines: as §1
The target of the next test is T1, PUM1 PUF domain R6-VWR (Homo sapiens, UniProt Q14671 828-1176, N1043V;Y1044W;Q1047R).
T1 sequence: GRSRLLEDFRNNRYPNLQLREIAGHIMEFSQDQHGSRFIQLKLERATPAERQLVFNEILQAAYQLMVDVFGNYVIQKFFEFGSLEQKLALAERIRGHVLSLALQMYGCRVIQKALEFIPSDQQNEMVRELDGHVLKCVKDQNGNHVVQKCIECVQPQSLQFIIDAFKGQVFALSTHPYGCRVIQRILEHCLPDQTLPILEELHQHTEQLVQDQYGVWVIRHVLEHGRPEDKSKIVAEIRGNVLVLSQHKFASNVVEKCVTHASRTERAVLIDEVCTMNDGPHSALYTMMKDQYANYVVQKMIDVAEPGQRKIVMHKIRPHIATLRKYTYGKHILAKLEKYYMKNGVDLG
In a few lines: as §1

A further test addresses T2, PUM1 PUF domain R6-SWG (Homo sapiens, UniProt Q14671 828-1176, N1043S;Y1044W;Q1047G).
T2 sequence: T1 sequence with V216S, R220G
The method in brief:
as §1

Another test concerns the target PUM1 PUF domain R7-RCC (Homo sapiens, UniProt Q14671 828-1176, S1079R;N1080C;E1083C). In a few lines:
as §1

The next test deals with PUM1 PUF domain R5-FHM (Homo sapiens, UniProt Q14671 828-1176, C1007F;R1008H;Q1011M). The method in brief:
as §1

The next test addresses PUM1 PUF domain R5-SRM (Homo sapiens, UniProt Q14671 828-1176, C1007S;Q1011M). The method in brief:
as §1

In another test the target is T3, PUM1 PUF domain R6-DWV (Homo sapiens, UniProt Q14671 828-1176, N1043D;Y1044W;Q1047V).
T3 sequence: T1 sequence with V216D, R220V
The method in brief:
as §1

Another test concerns the target PUM1 PUF domain R3-YFA (Homo sapiens, UniProt Q14671 828-1176, C935Y;R936F;Q939A). In a few lines:
as §1

For another test, the target named is PUM1 PUF domain R3-YRL (Homo sapiens, UniProt Q14671 828-1176, C935Y;Q939L). In a few lines: as §1

PUM1 PUF domain R1-FGR, sequence (Q14671 828-1176 S863F/R864G/Q867R): as the sequence (Q14671 828-1176 C935R/R936G/Q939R) above, with S36F, R37G, Q40R, R108C, G109R, R112Q counted along it
PUM1 PUF domain R5-FHM, sequence (Q14671 828-1176 C1007F/R1008H/Q1011M): as the sequence (Q14671 828-1176 C935R/R936G/Q939R) above, with R108C, G109R, R112Q, C180F, R181H, Q184M counted along it

Consider “GGCUAGAACUAGUGGAUCCCCCGGCGCCCGGCGGCUCGAGCCCGGGUAAGUGUUAAUAGUCUGCAUGCCGCCGGGCGCCAUGCCUGCAGGUCGACUCUAGAAAACAUG”, for which the binding signal with PUM1 PUF domain R5-NAG was 4.83 log2 enrichment (interaction score).
In the case of “GGCUAGAACUAGUGGAUCCCCCGGCGCCCGGCGGCUCGAGCCCGGGUAAGUGUAAAUCGUCUGCAUGCCGCCGGGCGCCAUGCCUGCAGGUCGACUCUAGAAAACAUG”, the binding signal in the test with PUM1 PUF domain R1-FGR is 0.54 log2 enrichment (interaction score); with PUM1 PUF domain R1-RSE, 2.49 log2 enrichment (interaction score).
Turning to “GGCUAGAACUAGUGGAUCCCCCGGCGCCCGGCGGCUCGAGCCCGGGUAAGUGUACAUAGUCUGCAUGCCGCCGGGCGCCAUGCCUGCAGGUCGACUCUAGAAAACAUG”, the figures for the binding signal with PUM1 PUF domain R4-SPT, with PUM1 PUF domain R4-DWI and with PUM1 PUF domain R4-GNT were 1.24 log2 enrichment (interaction score), 5.64 log2 enrichment (interaction score) and 0.59 log2 enrichment (interaction score), respectively.
In the case of “GGCUAGAACUAGUGGAUCCCCCGGCGCCCGGCGGCUCGAGCCCGGGUAAGUGUAAAUUGUCUGCAUGCCGCCGGGCGCCAUGCCUGCAGGUCGACUCUAGAAAACAUG”, the binding signal with PUM1 PUF domain R1-FGR was 3.11 log2 enrichment (interaction score).
As to “GGCUAGAACUAGUGGAUCCCCCGGCGCCCGGCGGCUCGAGCCCGGGUAAGUGUAAGUAGUCUGCAUGCCGCCGGGCGCCAUGCCUGCAGGUCGACUCUAGAAAACAUG”, the binding signal was 2.87 log2 enrichment (interaction score) with PUM1 PUF domain R3-AIR and 6.88 log2 enrichment (interaction score) in the test with PUM1 PUF domain R3-LSK.
For the sequence “GGCUAGAACUAGUGGAUCCCCCGGCGCCCGGCGGCUCGAGCCCGGGUAAGUGUAAAGAGUCUGCAUGCCGCCGGGCGCCAUGCCUGCAGGUCGACUCUAGAAAACAUG”, the binding signal with PUM1 PUF domain R2-PWL was 6.99 log2 enrichment (interaction score).
In the case of “GGCUAGAACUAGUGGAUCCCCCGGCGCCCGGCGGCUCGAGCCCGGGUAAGCGUAAAUAGUCUGCAUGCCGCCGGGCGCCAUGCCUGCAGGUCGACUCUAGAAAACAUG”, the binding signal in the test with PUM1 PUF domain R8-HFR is 4.92 log2 enrichment (interaction score).
As for “GGCUAGAACUAGUGGAUCCCCCGGCGCCCGGCGGCUCGAGCCCGGGUAAGUGUAAUUAGUCUGCAUGCCGCCGGGCGCCAUGCCUGCAGGUCGACUCUAGAAAACAUG”, the figures for the binding signal with PUM1 PUF domain R3-RGR, in the test with PUM1 PUF domain R3-VYP and with PUM1 PUF domain R3-LSK were 2.38 log2 enrichment (interaction score), 2.9 log2 enrichment (interaction score) and 5.2 log2 enrichment (interaction score), respectively.
As for “GGCUAGAACUAGUGGAUCCCCCGGCGCCCGGCGGCUCGAGCCCGGGUAAGUGUAUAUAGUCUGCAUGCCGCCGGGCGCCAUGCCUGCAGGUCGACUCUAGAAAACAUG”, the binding signal with PUM1 PUF domain R4-GNT was 3.55 log2 enrichment (interaction score).
For “GGCUAGAACUAGUGGAUCCCCCGGCGCCCGGCGGCUCGAGCCCGGGUAAGUGAAAAUAGUCUGCAUGCCGCCGGGCGCCAUGCCUGCAGGUCGACUCUAGAAAACAUG”, the figures for the binding signal with PUM1 PUF domain R6-VWR and with PUM1 PUF domain R6-SWG were 3.34 log2 enrichment (interaction score) and 1.35 log2 enrichment (interaction score), respectively.
As for “GGCUAGAACUAGUGGAUCCCCCGGCGCCCGGCGGCUCGAGCCCGGGUAAGUGUAAAUGGUCUGCAUGCCGCCGGGCGCCAUGCCUGCAGGUCGACUCUAGAAAACAUG”, the binding signal in the test with PUM1 PUF domain R1-RSE is 0.71 log2 enrichment (interaction score).
As to “GGCUAGAACUAGUGGAUCCCCCGGCGCCCGGCGGCUCGAGCCCGGGUAAGUCUAAAUAGUCUGCAUGCCGCCGGGCGCCAUGCCUGCAGGUCGACUCUAGAAAACAUG”, in the test with PUM1 PUF domain R7-RCC, the binding signal was 2.43 log2 enrichment (interaction score).
“GGCUAGAACUAGUGGAUCCCCCGGCGCCCGGCGGCUCGAGCCCGGGUAAGUGUGAAUAGUCUGCAUGCCGCCGGGCGCCAUGCCUGCAGGUCGACUCUAGAAAACAUG”: the binding signal with PUM1 PUF domain R5-FHM was 5.31 log2 enrichment (interaction score); in the test with PUM1 PUF domain R5-SRM, 1.99 log2 enrichment (interaction score).
For “GGCUAGAACUAGUGGAUCCCCCGGCGCCCGGCGGCUCGAGCCCGGGUAAGUGUAAAUAGUCUGCAUGCCGCCGGGCGCCAUGCCUGCAGGUCGACUCUAGAAAACAUG”, the binding signal is 3.95 log2 enrichment (interaction score) in the test with PUM1 PUF domain R4-SPT; 5.89 log2 enrichment (interaction score) with PUM1 PUF domain R6-VWR; 2.46 log2 enrichment (interaction score) with PUM1 PUF domain R6-DWV; 4.33 log2 enrichment (interaction score) with PUM1 PUF domain R3-YFA; 2.11 log2 enrichment (interaction score) in the test with PUM1 PUF domain R3-YRL; 6.41 log2 enrichment (interaction score) with PUM1 PUF domain R4-DWI. Besides, the binding signal in the test with PUM1 PUF domain R3-VYP was 5.74 log2 enrichment (interaction score); in the test with PUM1 PUF domain R6-SWG it was 4.18 log2 enrichment (interaction score); in the test with PUM1 PUF domain R5-SRM it was 2.84 log2 enrichment (interaction score).
